MCF10A rereplic – DNA re-replication induction in MCF 10a cells; MCF 10A DNA re-replication, Hoechst nuclear intensity, 48 h; Potency, µM (series often up to 46.1 µM), for the others: at the top dose activity, positive = re-replication, most hits filed as activators; 350,000 tested, 2.9% active; also: potency is read from the fitted curve at half-maximal effect; % of control where 0% means no effect; nearly all actives have a fitted effect of over 50% in size
SW480 rerep – inducers of DNA re-replication in SW480 colon cancer cells | 340,000 tested, 1.8% active | AID 624297 | Potency, µM (series often up to 46.1 µM), for inactives: top-dose re-replication activation, hits mostly activators | SW480 DNA re-replication, Hoechst DNA content imaging, 48 h; also: potency is read from the fitted curve at half-maximal effect; % of control where 0% means no effect; nearly all actives have a fitted effect of over 55% in size
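Treated cells incubate 48 hr (37 C, 5% CO2), are stained 40 min with Hoechst, and nuclear fluorescence is enumerated; a rise in nuclei with high DNA signal marks re-replication.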
IL1B secr inh – inflammasome signaling inhibition, IL-1 beta readout; THP-1 LPS/ATP IL-1B secretion, AlphaLISA, 16 h; stronger effect = lower value; activity change, % at 57.5 µM; 360,000 tested, 4.7% active; AID 743279; in the data active = activity change below about -50%; inconclusive = mostly about -30% to -49%; also: % is scaled to controls: 0 for no effect and ±100 for the full control effect
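THP-1 cells pretreated 1 hr with compounds (up to 57.5 uM final), then stimulated with LPS (250 ng/mL final) plus ATP (1.25 mM final); secreted IL-1B measured by AlphaLISA after 16 hr, decreased signal indicating inhibition.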
Chronic BCR inh – chronic active BCR signaling inhibition. AID 493014. 340,000 tested, 0.05% active. ABC-DLBCL IkBa-CBG/CBR reporter, luminescence ratio, 4 h. Potency, µM (doses to about 46.1 µM), for inactives: at the highest dose activity change, negative = inhibition, hits mostly inhibitors; active = well fitted inhibition curve with a large enough effect in the signal ratio, with a control signal flat, not every such curve was filed as active; inconclusive = small, poorly fitted or top-dose-only effect, or effect the other way, or a change in a side signal; the % refers to the signal ratio;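 also: potency is read from the fitted curve at half-maximal effect; plate controls were basal doxycycline-induced cells for no effect and cells given 10 µM MG132 for full effect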
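TMD8 ABC-DLBCL cells carrying doxycycline-inducible green luciferase fused to IkappaBalpha plus unfused red luciferase were exposed to compounds (up to 46 uM) for 4 hrs at 37C. Activity came from the overlap-corrected green/red luminescence ratio.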
TDP1 cell CPT – DT40-hTDP1 cell growth loss with CPT; 420,000 tested, 12% active; Potency, µM (doses to about 46.2 µM), without a hit: top-dose activity change, negative = growth inhibition, most hits filed as inhibitors; chicken DT40 Tdp1-/-;hTDP1 cells + 20 nM CPT, ATP luminescence, 48 h; AID 686979; also: potency is read from the fitted curve at half-maximal effect; % is scaled to controls: 0 for no effect and ±100 for the full control effect; nearly all actives have a fitted effect of over 55% in size
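Chicken DT40 Tdp1-/- cells stably complemented with human TDP1 were seeded at 400 cells/well in medium containing 20 nM camptothecin, exposed to pin-transferred compounds, and grown at 37 °C for at least 48 hr. Viability was read as ATP luminescence.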
DT40 TDP1 no CPT – qHTS for Inhibitors of human tyrosyl-DNA phosphodiesterase 1 (TDP1): qHTS in cells in absence of CPT | AID 686978, 2013 | 420,000 tested, 15% active | DT40 Tdp1-/- hTDP1 cells, no CPT, ATP luminescence, 48 h | Potency, µM (titrated, usually from 46.2 µM), for inactives: at the highest dose activity change, negative = growth inhibition, usual class: inhibitors; also: potency is read from the fitted curve at half-maximal effect; % is scaled to controls: 0 for no effect and ±100 for the full control effect; nearly all actives have a fitted effect of over 55% in size
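Growth kinetics read by CellTiter-Glo luminescence after ≥48 hr at 37 °C. Cells: DT40 Tdp1-/- stably carrying human TDP1, 400 per well, compound exposure in the absence of CPT (DMSO vehicle).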
* = called active by the depositor; ? = inconclusive; . = no result given. Most compounds without a hit are left out; they make up all but 19% or so of the library. Unless noted, calls follow the shape of the dose curve; as a rule, active = well fitted curve in the direction sought with a large enough effect; inconclusive = small, poorly fitted or top-dose-only effect, or another doubt; inactive = no such curve, though single readings can be large; an effect the other way counts as inactive or inconclusive.

SMILES	MCF10A rereplic	SW480 rerep	IL1B secr inh	Chronic BCR inh	TDP1 cell CPT	DT40 TDP1 no CPT
CC(=O)Oc1c(C)c2c3c(c1OC(C)=O)[C@@H](C)CC[C@@H]3[C@@H](C)C[C@H]2C=C(C)C	26µM*	6%	-10	?	?	?
COc1cc(OC)c(NC(=O)c2ccc3c(SCC(=O)O)c4c(nc3c2)CCCC4)cc1Cl	5%	-19%	?	2%	-17%	11%
Cc1cccc(-c2nc(SCC(=O)NCc3ccco3)c3c(=O)n(C)c(=O)n(C)c3n2)c1	.	.	.	.	-24%	-21%
O=C(COc1ccc(Cl)cc1)N1N=C(c2cccs2)CC1c1ccco1 (centres undefined)	-5%	-5%	-10	.	26µM*	16µM*
CN(C)c1ccc(/C=C/c2ccc3c4ccccc4ccc3[n+]2-c2ccccc2)cc1	?	1%	-111*	?	0.21µM*	0.16µM*
N#Cc1cccc(C#N)c1NCC1CCCO1 (centres undefined)	0%	?	1	?	1%	3%
CC1CCCN(c2nc(-c3cccnc3)nc3scc(-c4ccccc4)c23)C1 (centres undefined)	23µM*	1%	-61*	?	?	18µM*
COc1ccc(NC(=O)c2cc(-c3cc(Cl)ccc3OC)n[nH]2)c(C)c1	.	.	?	.	?	18µM*
Cc1ccc(C)c(-n2c(N)c(C(N)=O)sc2=S)c1	0%	-2%	2	-2%	-4%	2%
C(=Nc1ccc2ccccc2n1)c1cccnc1	.	.	.	.	?	-11%
Cc1cccc(CCNC(=O)CCc2c(C)nc3c(-c4ccc(F)cc4)c(C)nn3c2C)c1	.	.	.	.	?	9.2µM*
COc1ccc(/C=N/NC(N)=S)cc1OC(=O)c1cccc2ccccc12	?	?	-8	10%	15µM*	18µM*
COc1ccc(N/C=C(\C#N)c2nc3ccccc3n2C)c(OC)c1	?	17%	-9	?	?	23µM*
Cc1ccc2oc(=O)c3cc(C(=O)NCCN4CCN(C)CC4)sc3c2c1	5%	-1%	-5	16%	23µM*	?
Cn1c2ccccc2c2cc(/C=N/NC(=O)c3cc(O)cc(O)c3)ccc21	?	2%	-86*	?	?	?
CCc1ccc(CNC(=O)c2nn(C)c3c2CS(=O)(=O)c2ccccc2-3)cc1	-2%	-11%	-18	0%	?	?
CN(C)c1ccc(C2CC(c3c(O)n(C4CCCCC4)c(=O)[nH]c3=O)=Nc3ccccc3S2)cc1 (centres undefined)	.	.	.	.	-10%	-18%
Cn1c(=O)n(Cc2ccccc2Cl)c2ccccc21	19%	-32%	27	?	?	18µM*
COc1ccc(C)cc1S(=O)(=O)N1CCN(C(=O)c2ncoc2-c2ccc(F)cc2)CC1	-2%	-24%	21	2%	-4%	?
Cc1cc(C)nc(NNC(=O)c2ccccc2O)n1	9%	?	17	-5%	?	?
CCN1CCN(CC(=O)n2c3c(c4ccccc42)CC(C)CC3)CC1 (centres undefined)	10%	-1%	-12	?	?	18µM*
COc1cc(OC)cc(C(=O)NCCOc2ccccc2)c1	-2%	-5%	-1	?	-18%	-5%
Cc1ccc2nc(NC(=O)CN(C)S(=O)(=O)c3ccc(Br)s3)sc2c1	23µM*	?	-18	2%	?	?
COC(=O)c1ccc(-n2c(/C=C\c3cccc(Br)c3)nc3ccccc3c2=O)cc1	.	.	.	?	5.2µM*	2.9µM*
Cc1cccc(OCC(=O)NNC(=O)CCCCC(=O)NNC(=O)COc2cccc(C)c2)c1	1%	0%	4	0%	0%	13%
SMILES	MCF10A rereplic	SW480 rerep	IL1B secr inh	Chronic BCR inh	TDP1 cell CPT	DT40 TDP1 no CPT
COc1cc2c(NC3CCN(C(C)C)CC3)nc(N3CCCN(C)CC3)nc2cc1OCCCN(C)C	.	.	.	.	3.2µM*	6.3µM*
COC(=O)c1oc2ccc(Br)cc2c1NC(=O)CN1CCN(C)CC1	-9%	-3%	-53*	.	-21%	?
c1ccc(CN(Cc2ccccc2)C(c2ccnc3ccccc23)c2nnnn2-c2ccc3c(c2)OCCO3)cc1 (centres undefined)	.	.	21	.	?	23µM*
CCCC12CN3CC(C)(CN(C1)C3c1ccc(CC)cc1)C2=O (centres undefined)	.	.	.	.	?	4.6µM*
O=C1NC(Cc2ccc(O)cc2)c2nc3ccc(F)cc3c(=O)n2-c2cc(Cl)ccc21 (centres undefined)	-6%	0%	0	.	-9%	2%
O=C(NCCNC(=O)c1ccc(-c2cccc(Cl)c2)o1)c1cnccn1	.	.	-12	.	?	?
COc1ccc(Cl)cc1NC(=O)Nc1ccc(C(=O)N2CCOCC2)cc1	-5%	2%	-63*	4%	-24%	-26%
COc1ccc(-c2noc(-c3ccc(NC4CCCC4)c([N+](=O)[O-])c3)n2)cc1OC	.	.	.	.	1%	-5%
O=C1CCc2cc(Br)ccc2O1	3%	5%	10	.	1%	?
O=C(COC(=O)C1CCN(S(=O)(=O)c2ccccc2)CC1)NCCc1ccccc1	1%	3%	10	5%	5%	-3%
CC1CCCN(c2ncnc3c2nc2n3CCCCC2)C1 (centres undefined)	.	.	.	.	-24%	?

Compound activity (PubChem)
